Results: PubChem BioAssay AID624297 (National Center for Advancing Translational Sciences (NCATS), 2012)
In all, about 340,000 compounds went through this assay and about 6,200 (1.8%) were called active. Inconclusive results (about 10%) are left out. The call rests on the fitted dose curve; in most records, active means well fitted activation curve with a large enough effect; inconclusive means small, poorly fitted or top-dose-only effect; inactive means no such curve, though single readings can be large or run the other way. The entries come from a sample that favours actives as a whole.

test: A quantitative high throughput screen for small molecules that induce DNA re-replication in SW480 colon adenocarcinoma cells.; further: nearly all actives have a fitted effect of over 55% in size; on re-replication activation: % of control where 0% means no effect; details: Hoechst DNA content imaging, 48 h; series mostly up to 46.1 µM; re-replication activation: at the top concentration
How it was run: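 Cells (250 per well) received 23 nL compound or DMSO by pin tool and were kept 48 hr at 37 C, 5% CO2. Nuclei were then stained with Hoechst for 40 min and scanned for DNA content.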
Potency means the concentration at half of the fitted maximal effect.

| Structure (SMILES) | re-replication activation | Potency |
| --- | --- | --- |
| COc1cc(S(=O)(=O)N2CCN(C(=O)C3CC3)CC2)ccc1NC(C)=O | 1.84% (inactive) | – |
| COc1cccc(NC(=O)c2ccc(Cn3cc([N+](=O)[O-])cn3)o2)c1 | 0.872% (inactive) | – |
| O=C1CC[C@@H]2CC3(C[C@@H]4CCN1[C@H]24)Nc1cc([N+](=O)[O-])ccc1NC3=NC1CCCCC1 (stereo not given in full) | -13.5% (inactive) | – |
| NS(=O)(=O)c1ccc(CCNC(=O)c2ccc(Cl)c(S(=O)(=O)N3CCCCCC3)c2)cc1 | 0.904% (inactive) | – |
| CC[C@]12c3[nH]c4cc(CCC(=O)N(C)C)ccc4c3CCN1C(=O)[C@@H](CC(=O)NCCCN(C)C)C[C@@H]2C(=O)N1CCN(C(=O)c2ccco2)CC1 | 20.5% (inactive) | – |
| CC[C@]1(C(=O)OC)[C@H]2C(=O)N(Cc3ccccc3)C(=O)[C@H]2[C@H]2CN=C(SCc3ccc(C#N)cc3)N21 | -4.58% [at 9.22 µM] (inactive) | – |
| O=C(Nc1cccc(Br)c1)C1CC(=O)N(C2CCCC2)C1 (stereo not given) | 3.19% (inactive) | – |
| Cc1ccc(C)c(N2CCN(C(=O)CCc3nc(-c4cccc(C(F)(F)F)c4)no3)CC2)c1 | -5.4% (inactive) | – |
| O=C(Nc1nnc(Cc2ccc(Cl)cc2)s1)c1ccncc1 | -27.9% (inactive) | – |
| Cc1cccc(C(=O)N[C@H](C(=O)NCc2cccs2)C(C)C)c1 | -0.917% (inactive) | – |
| CC1=C(C)CC(C(=O)NNC(=O)c2ccccc2O)C(C(=O)O)C1 (stereo not given) | 2.89% (inactive) | – |
| O=C(N[C@H]1C/C=C\C(c2cccc(F)c2)N(Cc2ccccc2)C(=O)C1)OCC1c2ccccc2-c2ccccc21 (stereo not given in full) | 2.59% (inactive) | – |
| Cc1nc(N2CCOCC2)nc2c1CCCC2 | -2.45% (inactive) | – |
| CCOc1ccc(S(=O)(=O)Nc2ccc(OC)nc2)cc1 | 2.32% (inactive) | – |
| COc1ccc(C(CCN(Cc2ccc(OC)c(OC)c2)C(=O)CCl)c2ccccc2)cc1 (stereo not given) | – | 23.1 µM (active) |
| COc1ccccc1NC(=O)CSc1nc2sc3c(c2c(=O)n1-c1ccccc1)CCN(C)C3 | -6.29% (inactive) | – |
| COc1ccc(CN2CCC(n3nccc3NC(=O)CCCc3ccccc3)CC2)cc1C | – | 18.4 µM (active) |
| CCOc1ccc2nc(Nc3nc4ccc(NC(C)=O)cc4s3)sc2c1 | – | 18.4 µM (active) |
| Oc1ccc(N=Cc2sc3ccccc3c2Cl)cc1 | – | 9.2 µM (active) |
| Cc1ccc(C(=O)NC(=S)NCCN2CCOCC2)cc1 | 0.443% (inactive) | – |
| CCOC(=O)c1c(S(=O)(=O)Nc2cccc(Cl)c2)c(C)n(C)c1C | – | 8.2 µM (active) |
| COc1ccc(-c2cc(C(=O)NCCCn3ccnc3)no2)cc1 | -4.18% (inactive) | – |

| Structure (SMILES) | re-replication activation | Potency |
| --- | --- | --- |
| CC(C)(C)c1ccc(C(=O)NCCn2c(N)c(C#N)c3nc4ccccc4nc32)cc1 | – | 20.6 µM (active) |
| CCN1C[C@@H]2[C@@H]3C(=O)N(Cc4ccccc4)C(=O)[C@@H]3[C@](C)(C1=O)N2C(=O)c1ccc(C(C)(C)C)cc1 | -7.2% (inactive) | – |
| COc1ccc(OC)c2[nH]c(=O)c(CCNC(=O)C(C)(C)C)cc12 | -5.04% (inactive) | – |
| COc1cccc(CC(=NO)c2cccc(OC)c2)c1 | 2.86% (inactive) | – |
| COc1ccc(CC(=O)N/N=C/c2cc([N+](=O)[O-])cc(Br)c2O)cc1 | -1.1% (inactive) | – |
| COc1ccc(/C=C/C(=O)Nc2ccc(C)cc2)cc1S(=O)(=O)N1CCOCC1 | -2.91% (inactive) | – |
| COc1cc(CN2CCC(n3nccc3NC(=O)CCCc3ccccc3)CC2)ccc1O | -4.37% (inactive) | – |
| N#CC1(Nc2ccc(-c3ccc(Cl)cc3)cc2)CCCC1 | 1.38% (inactive) | – |
| O=C(CSc1cccc2cccnc12)N/N=C/c1cccnc1 | – | 7.31 µM (active) |
| O=C(NN=Cc1ccccc1)c1ccccc1 | -1.63% (inactive) | – |
| O=C(COC(=O)CN1C(=O)C2CCCCC2C1=O)Nc1ccc(F)c(F)c1F (stereo not given) | -20.3% (inactive) | – |
| CCN([C@H](CO)C(C)C)S(=O)(=O)c1ccccc1Br | -15.5% (inactive) | – |
| COc1ccc(CNC(=O)C[C@H]2C[C@H](C(=O)N3CCOCC3)[C@@]3(CCC4CCCC4)c4[nH]c5ccc(Cl)cc5c4CCN3C2=O)cc1OC | 25.9% (inactive) | – |
| CCOc1cccc(=O)c2c(C)n(CC3CCCO3)c(C)c12 (stereo not given) | 0.512% (inactive) | – |
| COC(=O)c1cc(C)sc1NC(=O)CC1Nc2ccccc2NC1=O (stereo not given) | 4.03% (inactive) | – |
| Cc1ccc(Br)c(NS(=O)(=O)c2cccc(C(=O)N3CCNC(=O)C3)c2)c1 | -2.86% (inactive) | – |
| COc1ccc(C2=NOC(C(=O)NCc3ccco3)C2)cc1OC (stereo not given) | – | 13 µM (active) |
| Cc1nc(N)sc1-c1ccccc1 | -0.764% (inactive) | – |
| COc1ccc(C)cc1S(=O)(=O)N(CC(=O)Nc1cccc([N+](=O)[O-])c1)c1ccc(C)cc1 | -5.43% (inactive) | – |
| CCN(c1ccccc1)S(=O)(=O)c1ccc(C(=O)Nc2ccccc2OC)cc1 | 9.42% (inactive) | – |
| CC[C@]1(C(=O)OC)[C@H]2C(=O)N(C)C(=O)[C@H]2[C@H]2CN(C)C(=NCc3ccccc3)N21 | -0.109% (inactive) | – |
| COc1ccc2oc(N)nc2c1 | -6.24% (inactive) | – |

| Structure (SMILES) | re-replication activation | Potency |
| --- | --- | --- |
| CCc1nnc(NC(=O)CCCSc2nc3ccccc3[nH]2)s1 | -4.91% (inactive) | – |
| COc1ccc(-c2nnc(-c3ccc4ccccc4c3)o2)cc1 | -7.64% (inactive) | – |
| CCCSc1nc2sc3c(c2c(=O)n1-c1ccc(OC)cc1)CCN(C)C3 | – | 1.84 µM (active) |
| CCN(CC)c1ccc(C(=O)N/N=C/c2ccc(N3CCOCC3)cc2)cc1 | – | 18.4 µM (active) |
| Cc1ccc(NC(=O)c2cc3ccccc3o2)cc1 | 5.51% (inactive) | – |
| N#Cc1c(-c2ccc(F)cc2)cc(C2CC2)nc1SCC(=O)c1cccs1 | – | 11.6 µM (active) |
| Cc1ccn(CC(=O)N2N=C(C(F)F)CC2(O)C(F)F)n1 (stereo not given) | – | 0.517 µM (active) |
| CS(=O)(=O)c1ccc(C(=O)NNC(=O)c2cccs2)cc1 | -2.57% (inactive) | – |
| O=C(Nc1c[nH]c(=O)[nH]c1=O)OCc1ccccc1 | -3.99% (inactive) | – |
| COc1cc(OC)cc(C(=O)N[C@H](C(=O)NNC(=O)c2ccc(Br)cc2)C(C)C)c1 | 3.18% (inactive) | – |
| COc1ccc(NC(=O)/C(N=Nc2cccc(S(=O)(=O)Nc3ccc(SC(F)F)cc3)c2)=C(\C)O)cc1 | -12.2% (inactive) | – |
| CC(=O)Nc1ccc(C(=O)Nc2cc(S(=O)(=O)N3CCOCC3)ccc2N2CCOCC2)cc1 | -2.34% (inactive) | – |
| O=C1C(Cl)=C(Oc2ccccc2)C(=O)c2ccccc21 | – | 2.06 µM (active) |
| CN1CCN(/N=C/c2ccc(-c3ccc([N+](=O)[O-])cc3)o2)CC1 | -0.483% (inactive) | – |
| COc1ccc(-c2cc(-c3ccc(N)cc3)nc(N)c2C#N)cc1OC | – | 23.1 µM (active) |
| CCCN1C2CCCC1CC(NC(=O)c1cccc(OC)c1)C2 (stereo not given) | -3.5% (inactive) | – |
| CN(C(=O)c1cccc(NC(=O)Cc2ccc(NC(=O)C3CCCN(C(=O)C4CCCC4)C3)cc2)c1)C1CCC1 (stereo not given) | -19.7% [at 9.22 µM] (inactive) | – |
| CCc1nc(SCC(=O)NNC(=O)c2ccc(C)cc2)c2ccccc2n1 | -6.34% (inactive) | – |
| Cc1ccsc1C(=O)OCC(=O)NCCc1ccccc1 | 1.54% (inactive) | – |
| c1ccc(-n2nnnc2-c2cccnc2)cc1 | -6.03% (inactive) | – |
| CC(=O)c1ccc(Oc2cc(C)nc(-n3nc(C)cc3C)n2)cc1 | – | 1.84 µM (active) |
